Laboratory results as given in PubChem BioAssay AID1240 (Sanford-Burnham Center for Chemical Genomics, 2008).
In all, about 50,000 compounds went through this assay and about 800 (1.6%) showed an effect of 50% or more. What follows is part of a selection rich in strong results, with near analogues and random picks from the rest.

The compounds below were run against Bcl-2-like protein 10 (Homo sapiens) (UniProt Q9HD36) (assay: Phenotype converters, Bcl-B/TR3 peptide binding displacement, primary biochemical FP (AID 1240;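 note: 0% = Bcl-B with tracer peptide and DMSO and 100% = tracer peptide lacking Bcl-B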)). Conditions: GST-Bcl-B / FITC-TR3 peptide fluorescence polarization; stronger effect = higher value; compound at 3.75 mg/L.
Bcl-2-like protein 10 (Homo sapiens), sequence (Q9HD36 whole entry, looked up): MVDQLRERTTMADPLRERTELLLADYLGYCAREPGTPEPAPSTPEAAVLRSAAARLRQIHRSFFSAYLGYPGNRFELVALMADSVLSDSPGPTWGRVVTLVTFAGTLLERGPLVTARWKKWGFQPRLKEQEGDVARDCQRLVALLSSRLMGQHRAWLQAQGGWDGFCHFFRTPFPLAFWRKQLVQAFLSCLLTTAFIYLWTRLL

Row | Compound | displacement
1 | O=C1/C(=C\c2ccc(-c3cccc([N+](=O)[O-])c3)o2)SC(=S)N1CCc1ccccc1 | 114%
2 | O=c1c2c3c(sc2[nH]c(=S)n1-c1ccccc1)-c1ccccc1CC3 | 102%
3 | Cc1cc(C(=O)N/N=C/c2ccc(Br)c([N+](=O)[O-])c2)n[nH]1 | 5.2%
4 | CC1=C(C(=O)OC2CCCC2)C(c2ccc(Cl)cc2)NC(=O)N1 (configuration not stated) | 7.3%
5 | COc1ccc(Br)cc1/C=C/C(=O)Nc1ccc(C)cc1[N+](=O)[O-] | 87.4%
6 | O=C(COc1ccc2cc(-c3nc4ccccc4s3)c(=O)oc2c1)OCc1ccccc1 | 53.3%
7 | Cc1ccc2c(c1)C1C=CCC1C(c1ccccc1[N+](=O)[O-])N2 (configuration not stated) | 6.9%
8 | O=C(CCCN1C(=O)c2cccc3cccc(c23)C1=O)OC/C=C/c1ccccc1 | 6.6%
9 | CCOC(=O)C1=C(C)N=c2s/c(=C\c3ccc([N+](=O)[O-])cc3)c(=O)n2C1c1ccc(Cl)cc1 (configuration not stated) | 9.2%
10 | CCCC1=NN2C(=N)/C(=C/c3ccc(-c4ccc(C(=O)OCC)cc4)o3)C(=O)N=C2S1 | 164%
11 | Cc1ccccc1NC(=O)c1cc2ccccc2c(/C=N/n2cnnc2)c1O | 109%
12 | COc1ccc(C2CC(c3ccc(F)cc3)=NN2c2cccc(F)c2)cc1OC (configuration not stated) | -6.2%
13 | O=C(Nc1ccc2nn(-c3ccc(F)cc3)nc2c1)c1cc2ccccc2o1 | 2.5%
14 | COc1ccc(Nc2ncnc3ccc(C)cc23)cc1 | 9%
15 | COc1ccc(/C=C2/SC(=O)N(CNc3ccc(Br)cc3C)C2=O)cc1 | 4.5%
16 | CCOC(=O)c1cnn(-c2ccccc2)c1NC(=O)c1ccccc1 | 2.4%
17 | O=C1c2ccccc2C(=O)c2c1c(Cl)c(Cl)c(Cl)c2N1CCCC1 | 8%
18 | COc1ccc(Cc2nc(-c3ccc(Cl)cc3)no2)cc1OC | 1.1%
19 | O=C1/C(=C/c2ccc(-c3cccc([N+](=O)[O-])c3)o2)SC(=S)N1Cc1ccco1 | 9.9%
20 | O=C1OC(/C=C/c2ccccc2)=NC/1=C/c1cccc([N+](=O)[O-])c1 | 98.4%
21 | CCOC(=O)C1=C(C)N=c2s/c(=C\c3ccc(N4CCOCC4)o3)c(=O)n2C1c1ccc(SC)cc1 (configuration not stated) | -55.4%
22 | COC1C(C)=CC(=O)N1Cc1ccccc1 (configuration not stated) | 4.4%
23 | COc1ccccc1OCCOc1ccc(/C=C2/C(=O)NC(=O)N(c3ccccc3C)C2=O)cc1OC | 76.2%

Row | Compound | displacement
24 | CC1=Nc2ccccc2/C1=C\c1sc(=S)n(-c2ccccc2)c1O | 104%
25 | O=C1Nc2ccc(Br)c3cccc1c23 | 15.9%
26 | Cc1ccc(S(=O)(=O)Oc2ccc(/C=C3\SC(N)=NC3=O)cc2Br)cc1 | 1.8%
27 | CC(C)CNC(=O)c1cccc(NC(=O)CN2C(=O)c3ccccc3C2=O)c1 | 13.8%
28 | NC1=NC(=O)/C(=C\c2ccccc2Cl)S1 | 13.2%
29 | Cc1ccc(OCC(=O)NCc2ccco2)c(C)c1 | -2.9%
30 | c1ccc(-n2ncnc2-c2ccc3c(c2)OCO3)cc1 | 4.4%
31 | COc1cccc(CN2CCN(C(=O)c3ccccc3OC)CC2)c1 | -15.8%
32 | CC(=O)CC(c1ccccc1)S(=O)(=O)c1ccccc1C (configuration not stated) | 0.2%
33 | N#C/C(=C\c1ccc(Sc2ccccc2)o1)c1ccccc1 | -14.9%
34 | O=C(N/N=C/c1ccc(O)cc1)c1cc(C2CC2)[nH]n1 | -10.1%
35 | Cc1c(Cl)cccc1-c1ccc(/C=C/c2cc(C(F)(F)F)[nH]c(=O)n2)o1 | -60.9%
36 | CCOC(=O)C(C(=O)OCC)C(C(=O)OCC)(C(=O)OCC)C(C(=O)OCC)C(=O)OCC | 2.1%
37 | COc1ccc(C(=O)Nc2cccc(NC(=O)c3ccc(F)cc3)c2)cc1Br | 2.2%
38 | O=C(CCN1C(=O)/C(=C\c2cccs2)SC1=S)Nc1nccs1 | 120%
39 | CC(=O)N(Cc1ccc2c(c1)OCO2)C1CC(=O)N(c2ccc(Br)cc2)C1=O (configuration not stated) | 72.3%
40 | COc1ccc(/C=C2\C=C(c3ccc(Cl)cc3)OC2=O)cc1[N+](=O)[O-] | 36.4%
41 | COc1ccc(NC(=O)c2cc(-c3ccc(OC)cc3OC)nc3ccccc23)c(OC)c1 | -0.8%
42 | CCOC(=O)C1=C(C)N=c2s/c(=C\c3ccc(N(C)C)o3)c(=O)n2C1c1ccc(F)cc1 (configuration not stated) | -22.6%
43 | CCCS(=O)(=O)c1c(S(=O)(=O)CCC)c2c(C)cccn2c1C(N)=O | -9.8%
44 | Cc1ccc(/C=C2\CCC/C(=C\c3ccc(C)o3)C2=O)o1 | 15.2%
45 | O=C(CN1C(=O)CCC1=O)NCCc1ccccc1 | -5.5%
46 | Cc1csc(-c2cc3ccc(O)c(CN4CC5(C)CC4CC(C)(C)C5)c3oc2=O)n1 (configuration not stated) | 138%

Row | Compound | displacement
47 | NC(=O)c1ccc(NC(=O)CCN2C(=O)c3ccccc3C2=O)cc1 | 26.7%
48 | COc1ccc(NC(=O)c2ccc(OC)c(OC)c2)cc1Cl | 20.4%
49 | CN1C(=O)NC(=O)/C(=C/c2ccc(-c3ccc(Cl)cc3)o2)C1=O | 37%
50 | O=C(c1ccc(N2CCN(C(=O)c3ccc(F)cc3F)CC2)cc1)c1cccc(F)c1 | 72.1%
51 | O=C(CCCN1C(=O)c2ccccc2C1=O)Nc1cccnc1 | 20.6%
52 | O=C1/C(=C/c2ccc(-c3ccc([N+](=O)[O-])cc3)o2)SC(=S)N1Cc1ccccc1 | 9.4%
53 | Nc1cccc2c1C(=O)c1c(N)cccc1C2=O | -4.2%
54 | CCOc1ccc(NC2=C(Cl)C(=O)N(c3cccc(Cl)c3Cl)C2=O)cc1 | 16.3%
55 | C=CCN1C(=O)/C(=C\c2ccc(-c3ccc([N+](=O)[O-])cc3)o2)C(=O)NC1=S | 12.1%
56 | CC(=O)N1c2ccccc2NC2=C(C(=O)CC(c3ccccc3)C2)C1c1ccccc1Cl (configuration not stated) | -12%
57 | CCOC(=O)C1=C(C)N=c2s/c(=C/c3ccc(I)o3)c(=O)n2C1c1ccccc1OC (configuration not stated) | 14.5%
58 | CCOc1ccc(N2COc3ccc4ccccc4c3C2)cc1 | 9.1%
59 | Cc1nc(C)c(/C(O)=C/c2nc3ccccc3[nH]c2=O)s1 | 61.6%
60 | COc1ccc(N2C(=O)/C(=C/c3ccc(-c4ccccc4[N+](=O)[O-])o3)C(=O)NC2=S)cc1 | 15.9%
61 | O=C1C2C(c3ccccc3)C=CC(c3ccccc3)C2C(=O)N1Cc1ccc(F)cc1 (configuration not stated) | -7.7%
62 | CC(C)COc1ccc(C(=O)Nc2ccc(-c3nc4ncccc4o3)cc2)cc1 | 50.1%
63 | CC(C)C(=O)NC(c1ccc(N(C)C)cc1)c1c(O)ccc2ccccc12 (configuration not stated) | 6.4%
64 | CCN(CC)c1ccc(NC(=O)COc2ccc(OC)cc2)cc1 | -5%
65 | O=C1CCCc2oc3ccc(NS(=O)(=O)c4ccccc4)cc3c21 | 2.5%
66 | CN(C)CCCNC(=O)/C=C/c1ccc(C(C)(C)C)cc1 | 6.4%
67 | CCOC(=O)C1=C(C)N=c2s/c(=C\c3cccc([N+](=O)[O-])c3)c(=O)n2C1c1ccc(C)cc1 (configuration not stated) | 16.1%
68 | CCOC(=O)c1c(NC(=O)C(Cl)(Cl)Cl)sc2c1CCC2 | -3.5%
69 | CCCOc1ccc(Br)cc1/C=C(/C#N)c1nc2ccc(C)cc2[nH]1 | 69.3%

Row | Compound | displacement
70 | CC1=NN(C(=O)c2ccc([N+](=O)[O-])cc2)C(O)(C(F)(F)F)C1 (configuration not stated) | 6.8%
71 | CCOC(=O)C1=C(C)N=c2s/c(=C\c3cccs3)c(=O)n2C1c1cccc(OC)c1 (configuration not stated) | 12.9%
72 | COc1cc(/C=C2\SC(N)=NC2=O)cc(OC)c1 | -9.9%
73 | Cc1cccc(NC(=O)C(=O)NCc2ccco2)c1C | 11%
74 | O=C(/C=C\Nc1ccc(Br)cn1)c1ccc(Cl)cc1 | 61.9%
75 | CCOC(=O)C1=C(C)N=c2s/c(=C\c3ccc(O)c(OC)c3)c(=O)n2C1c1ccc(OC)cc1 (configuration not stated) | 4.2%
76 | COc1cc(/C=c2\sc3nc4ccccc4n3c2=O)cc(Cl)c1OCc1ccccc1Cl | 2.3%
77 | CCOP(=O)(OCC)C(Nc1ccccc1)c1ccc2c(c1)OCO2 (configuration not stated) | 13.6%
78 | CCOc1ccc(Cc2c(C)nc3c(C)cccc3c2Cl)cc1 | -5.7%
79 | CN1C(=O)NC(=O)/C(=C/c2ccc(-c3ccc(F)cc3)o2)C1=O | 123%
80 | Cc1cc(=O)oc2cc(OCc3ccc(F)cc3)c(Cl)cc12 | 16.8%
81 | COc1ccc(C(=O)NNC(=O)c2cccc(C)c2)c(OC)c1 | 3.3%
82 | CCOc1cc(/C=N/NC(=O)c2ccncc2)ccc1OC(=O)c1ccc([N+](=O)[O-])cc1 | 6.9%
83 | O=C1/C(=C\c2ccc3c(c2)OCO3)N=C(c2ccccc2)N1c1ccc(F)cc1 | 179%
84 | COc1ccc(N2C(=O)c3cccc4c(N5CCNCC5)ccc(c34)C2=O)cc1 | 37.2%
85 | CCOC(=O)c1sc(NC(=O)c2ccc(Cl)cc2Cl)nc1C | 17%
86 | O=C(N/N=C/c1cccs1)C(=O)NC1CCCCC1 | 7.6%
87 | N#C/C(=C/c1ccc(C#N)cc1)C(=O)Nc1cccc(Br)c1 | -8.5%
88 | CC(C)(C)NC(=O)c1cc2nc(-c3ccccc3)cc(C(F)(F)F)n2n1 | 13%
89 | Cc1c(NC(=O)/C=C/c2cn(-c3ccccc3)nc2-c2ccccc2)c(=O)n(-c2ccccc2)n1C | 70%
90 | Cc1cc(C)cc(CC2CC(=O)N(c3ccc(Br)cc3)C2=O)c1 (configuration not stated) | -8%
91 | O=C(Nc1cccc(-c2nc3ccccc3s2)c1)c1ccc2c(c1)OCCO2 | 5.6%
92 | COc1cc(/C=C2/C(=O)NC(=O)N(c3cccc(C)c3)C2=O)ccc1OCC(=O)O | -14.8%

Row | Compound | displacement
93 | CC(=O)Nc1ccc(/C=C(/C#N)C(=O)NCc2ccco2)cc1 | 9.4%
94 | CC1=NN(C(N)=S)C2(O)CC3C(C12)C3(C)C (configuration not stated) | 7.5%
95 | CC(C)CNC(=O)C(=O)Nc1ccc(Oc2ccccc2)cc1 | 5.2%
96 | O=C(C1=C(O)C(=O)N(c2nncs2)C1c1cccc([N+](=O)[O-])c1)c1cccs1 (configuration not stated) | 7.1%
97 | COc1cc(OC)cc(C(=O)Nc2cccc(-c3nc4cc(C)cc(C)c4o3)c2C)c1 | 58.7%
98 | CCN1C(=O)/C(=C\c2cn(Cc3ccccc3)c3ccccc23)SC1=S | 3.3%
99 | O=C1NC(=O)N(c2ccccc2)C(=O)/C1=C\c1ccc(-c2ccc([N+](=O)[O-])cc2Cl)o1 | 11.5%
100 | Cc1nc(-c2ccccc2)nc2[nH]ccc(=O)c12 | 11.9%
101 | CCCOC(=O)c1c(NC(=O)c2c(-c3ccccc3)noc2C)sc2c1CCCCC2 | -7.2%
102 | COc1ccc(/C=C2\SC(N)=NC2=O)cc1 | 124%
103 | O=C(COc1ccc(Cl)cc1Br)Nc1ccc2c(c1)OCCO2 | 1.8%
104 | O=C(NC1CCS(=O)(=O)C1)/C(=C\c1ccc(Br)cc1)NC(=O)c1ccccc1 (configuration not stated) | 1.9%
105 | COc1ccccc1OCCNC(=O)c1ccc(Br)cc1 | -19.3%
106 | CCOC(=O)COc1ccc(/C=c2/sc3nc4cc(C)c(C)cc4n3c2=O)cc1OC | -4.4%
107 | O=C(O)c1cc(C(=O)O)cc(N2C(=O)c3ccc(Oc4cccc([N+](=O)[O-])c4)cc3C2=O)c1 | 3.2%
108 | COc1ccc(OC)c(/C=C2N=C(/C=C/c3ccccc3)OC/2=O)c1 | 9.6%
109 | N#Cc1c2c(c(N3CCN(c4ccccn4)CC3)n3c1nc1ccccc13)CCC2 | 2.1%
110 | CC1(O)c2ccccc2C(=O)N1Cc1ccccc1 (configuration not stated) | 12.6%
111 | Cc1ccccc1-n1c(C)cc(/C=N/NC(=O)CN2CCOCC2)c1C | -22.2%
112 | COC(=O)C1C(=O)N(C)C(c2ccccc2)C1C(=O)OC (configuration not stated) | 8.4%
